The values that follow come from PubChem BioAssay (NCATS).

Assay [1] addresses Catechol O-methyltransferase (Homo sapiens) (UniProt P21964). As to the kind of experiment: Confirmatory Screen for Target Class Profiling of Small Molecule Inhibitors of Methyltransferases (AID 1745852). For activity change, negative = inhibition: % is set by controls: 0 for no effect and ±100 for the full control effect. Note: potency is the fitted concentration of half-maximal effect. Particulars: MTase-Glo luminescence, SAH detection, recombinant enzyme; measured here: COMT max response; stronger effect = lower value.
For assay [2], the target named is Guanidinoacetate N-methyltransferase (Homo sapiens) (UniProt Q14353). The description is as above. Particulars: MTase-Glo luminescence, SAH detection, recombinant enzyme; activity change, negative = inhibition: at 57.3 µM (top of the series) unless noted; series mostly up to 57.3 µM.
In assay [3] the target is Nicotinamide N-methyltransferase (Homo sapiens) (UniProt P40261). The description is as above. The following applies: MTase-Glo luminescence, SAH detection, recombinant enzyme; measured here: NNMT max response; stronger effect = lower value.
Nicotinamide N-methyltransferase (Homo sapiens), sequence (P40261 whole entry, looked up): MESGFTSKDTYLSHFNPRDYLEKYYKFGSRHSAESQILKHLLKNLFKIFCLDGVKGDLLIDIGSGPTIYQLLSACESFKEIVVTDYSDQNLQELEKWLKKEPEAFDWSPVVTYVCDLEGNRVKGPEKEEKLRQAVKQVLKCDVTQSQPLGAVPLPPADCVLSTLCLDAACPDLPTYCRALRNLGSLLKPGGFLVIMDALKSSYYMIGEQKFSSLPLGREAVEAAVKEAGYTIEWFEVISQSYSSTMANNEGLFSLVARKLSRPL
The target of assay [4] is Phenylethanolamine N-methyltransferase (Homo sapiens) (UniProt P11086). The description is as above. Particulars: MTase-Glo luminescence, SAH detection, recombinant enzyme; measured here: PNMT max response; stronger effect = lower value.
Phenylethanolamine N-methyltransferase (Homo sapiens), sequence (P11086 whole entry, looked up): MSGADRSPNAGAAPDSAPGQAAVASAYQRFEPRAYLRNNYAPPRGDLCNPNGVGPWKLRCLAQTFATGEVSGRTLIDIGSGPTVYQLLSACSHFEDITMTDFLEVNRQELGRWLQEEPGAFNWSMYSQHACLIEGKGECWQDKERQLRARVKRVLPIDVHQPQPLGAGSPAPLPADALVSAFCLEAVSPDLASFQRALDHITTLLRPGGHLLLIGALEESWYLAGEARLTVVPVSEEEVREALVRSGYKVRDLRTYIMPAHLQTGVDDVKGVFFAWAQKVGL
The nature of assay [5]: Viability counterscreen for antagonist of constitutive androstane receptor (CAR) against the NCATS DSHEA and TCM libraries (AID 1794837; active = well fitted curve in the direction sought with a large enough effect; an effect the other way counts as inactive or inconclusive;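 note: compound exposure lasted 24 h before viability reading; 0% is about no effect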). The following applies: CAR reporter cell line viability counterscreen, qHTS; series mostly up to 40 µM. The method in brief:
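Fluorescence from CellTiter-Fluor reports live-cell protease activity in HepG2-CYP2B6-hCAR cells treated for 24 h with substances alongside 48 uM CITCO.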

The nature of assay [6]: Viability counterscreen for agonist of constitutive androstane receptor (CAR) against the NCATS DSHEA and TCM libraries (AID 1794838; active = well fitted curve in the direction sought with a large enough effect; an effect the other way counts as inactive or inconclusive;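 note: cells exposed to compound for 24 h; 0% is about no effect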). Particulars: HepG2 cell viability counterscreen, CAR agonist assay, co-treated with 0.75 µM CAR antagonist; series mostly up to 40 µM. The method in brief: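 In agonist mode, PK11195 is added at 0.75 uM final to HepG2-CYP2B6-hCAR cells dosed with test substances. Cultures incubate 24 h at 37C before a protease-based fluorogenic viability readout.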

For assay [7], the target named is Nuclear receptor subfamily 1 group I member 3 (Homo sapiens) (UniProt Q14994). As to the kind of experiment: Primary qHTS for agonist of constitutive androstane receptor (CAR) against the NCATS DSHEA and TCM libraries (AID 1794839; active = well fitted curve in the direction sought with a large enough effect; an effect the other way counts as inactive or inconclusive;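 note: HepG2 cells expressing human CAR with a CYP2B6 reporter plus PK11195 antagonist; luciferase reporter luminescence read with ONE-Glo; 0% is about no effect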). The following applies: CAR agonist reporter cells, qHTS luminescence, CAR antagonist co-added at 0.75 µM; series mostly up to 40 µM. The method in brief: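 Cells stably carrying hCAR and a CYP2B6 reporter (HepG2 background) are seeded and allowed 5 h to adhere. Substances at multiple concentrations are added alongside 0.75 µM PK11195, and luciferase signal is measured after 24 h.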
Nuclear receptor subfamily 1 group I member 3 (Homo sapiens), sequence (Q14994 whole entry, looked up): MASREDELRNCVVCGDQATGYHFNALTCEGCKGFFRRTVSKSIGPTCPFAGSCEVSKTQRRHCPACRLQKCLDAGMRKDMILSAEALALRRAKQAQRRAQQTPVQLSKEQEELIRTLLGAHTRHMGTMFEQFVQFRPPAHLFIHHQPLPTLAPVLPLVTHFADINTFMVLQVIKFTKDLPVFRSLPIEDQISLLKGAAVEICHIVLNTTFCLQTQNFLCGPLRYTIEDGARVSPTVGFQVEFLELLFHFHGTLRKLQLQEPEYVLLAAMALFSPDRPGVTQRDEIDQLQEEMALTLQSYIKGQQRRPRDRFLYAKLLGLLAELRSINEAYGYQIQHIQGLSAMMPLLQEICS

Assay [8] is described as follows: NCATS anti-infectives library activity on HEK293 viability as a counter-qHTS vs the C. elegans viability qHTS (AID 1745854; active = well fitted curve in the direction sought with a large enough effect; an effect the other way counts as inactive or inconclusive; note: % is set by controls: 0 for no effect and ±100 for the full control effect). The following applies: HEK293 viability counter-screen; series mostly up to 41.8 µM. In a few lines: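 Cytotoxicity counter-screen to a worm viability qHTS: CellTiter-Glo luminescence read 10 min after reagent addition. Compounds (final up to 41.7 uM, a 1:5 dilution series) incubated 24 hr at 37C with 1,500 HEK293 cells per well; digitonin control.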

SMILES strings stand for the structures. Inconclusive results are not listed. Active and inactive are the calls of the source. Unless noted, calls come from the whole dose curve.

Catechol O-methyltransferase (Homo sapiens), sequence (P21964 whole entry, looked up): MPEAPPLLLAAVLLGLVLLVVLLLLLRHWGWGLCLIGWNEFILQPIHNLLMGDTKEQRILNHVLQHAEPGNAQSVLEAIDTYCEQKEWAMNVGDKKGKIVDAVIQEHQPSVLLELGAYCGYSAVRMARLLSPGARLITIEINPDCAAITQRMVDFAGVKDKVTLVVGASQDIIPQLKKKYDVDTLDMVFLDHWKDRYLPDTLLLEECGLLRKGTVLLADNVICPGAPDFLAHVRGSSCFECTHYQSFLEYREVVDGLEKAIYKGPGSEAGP

As for `CCCCCCCOc1cc2c(cc1/C(C)=C/c1ccc(C(=O)O)cc1)C(C)(C)CCS2(=O)=O`, the activity in assay [1] is -11.5%; in assay [3], -71.1%; in assay [4] it was -11.4%. In addition, in assay [2], the Potency was 27.1 µM (active).
`C[C@H](Nc1cc2c(-c3ccc4c(c3)OCO4)noc2cn1)c1ccccc1`: the figures for the activity in assay [1], in assay [3] and in assay [4] were -8.55%, -7.23% and -13.9%, respectively. Moreover, the activity change, negative = inhibition in assay [2] was -10.4%.
In the same order, the values of `COc1cc2nc(N3CCN(C(=O)c4ccco4)C4CCCCC43)nc(N)c2cc1OC` (centres undefined) are -2.31%, -31.3%, 0.0711% and 0%.
In the same order, the values of `CCNC(=O)C#Cc1ccc2c(C(=Nc3ccc(CN(C)C)cc3)c3ccccc3)c(O)[nH]c2c1` are -20.9%, -31%, -19.5% and -11.9% [at 29.8 µM].
The like results for `C=CC(=O)Nc1ccc(CN2C(=O)N(c3cc(OC)cc(OC)c3)Cc3cnc(Nc4ccc(N5CCN(C)CC5)cc4)nc32)cc1` were, in that order, -18.9%, -1.46%, -2.5% and -0.849%.
Turning to `Nc1nc(NC2CC2)cc(-c2cccc(Cl)c2Cl)n1`, the values for the activity in assay [1], in assay [3] and in assay [4] were -8.02%, -52.3% and -7.75%, respectively. In assay [2], the activity change, negative = inhibition is -4.54%.
On to `CCN(CC)C(=O)c1ccc(Nc2nc(OCC3CCCCC3)c3[nH]cnc3n2)cc1`, for which the activity is -18.1% in assay [1], -75.3% in assay [3] and -18.4% in assay [4]. In addition, in assay [2], the Potency is 30.4 µM (active).
For the compound `CC[N+]1(C/C2=C/CCCCCC2)CCC(NC(=O)C2c3cc(Cl)ccc3Oc3ccc(Cl)cc32)CC1` (centres undefined), the activity in assay [1] was -37.4%; in assay [3], -28%; in assay [4] it was -2.38%. For the same compound, the activity change, negative = inhibition in assay [2] turned out to be 0%.
On to `C=CC(=O)Nc1ccc2ncnc(Nc3cccc(Br)c3)c2c1`, for which the figures for the activity in assay [1], in assay [3] and in assay [4] were -59.2%, -38.9% and -49.9%, respectively. Besides, the Potency in assay [2] is 19.2 µM (active).
The like results for `CN(C)c1ccc(NC(=O)NS(=O)(=O)c2ccc(Cl)cc2)cc1` were, in that order, -53.7%, -25%, -83.5% and 27.1 µM (active).
The like results for `COc1cc(/C=C2\CCCN([C@@H](C)c3ccc(F)cc3)C2=O)ccc1-n1cnc(C)c1` were, in that order, -8.51%, -25.5%, -13% and 2.41 µM (active).
Take `CC(C)C[C@H](CO)Nc1nc(S[C@@H](C)c2ccccc2)nc2nc(N)sc12`: the activity in assay [1] is -3.51%; in assay [3], -40.8%; in assay [4], -2.5%. Moreover, the activity change, negative = inhibition in assay [2] was 1.87%.
With `CC(C)(O)C(=O)N1CCN(c2ccc(C(F)(F)F)c(C3=C(c4c[nH]c5ccccc45)C(=O)NC3=O)c2)CC1`, the activity in assay [1] was -37.9%; in assay [3] it was -37%; in assay [4], -34.7%. Further, the Potency in assay [2] is 30.4 µM (active).
Take `Cc1cc(NC(=O)c2cccc(NC(=O)/C=C/CN(C)C)c2)ccc1Nc1nccc(-c2cccnc2)n1`: the activity in assay [1] was -3.09%; in assay [3], -3.09%; in assay [4], -2.64%. Also, the activity change, negative = inhibition in assay [2] stood at 1.37%.
As for `COc1ccccc1N1CCN(c2ncnc3n[nH]c(Br)c23)CC1`, the values for the activity in assay [1], in assay [3] and in assay [4] were -8.96%, -42.7% and -19.8%, respectively. In addition, the activity change, negative = inhibition in assay [2] is -0.635%.
As for `N#Cc1ccc(COC[C@H]2O[C@@H](n3c(NCc4ccc(Cl)c(Cl)c4)nc4c(N)ncnc43)[C@H](O)[C@@H]2O)cc1`, the figures for the activity in assay [1], in assay [3] and in assay [4] were -4.68%, -79.6% and -74.2%, respectively. Also, the Potency in assay [2] was 23.5 µM (active).
In the same order, the values of `c1cc(NCCc2c[nH]c3ccccc23)cc(Nc2ccncc2)c1` are -7.79%, -26%, -13.2% and 48.2 µM (active).
Turning to `O=C(Nc1ccc(C(F)(F)F)cn1)N1CCN(c2ncccc2C(F)(F)F)CC1`, the activity in assay [1] was -1.28%; in assay [3], -0.919%; in assay [4], -60.8%. In assay [2], the activity change, negative = inhibition worked out at 0%.
With `Cc1c(OCc2cccc(-c3ccc(C(=O)O)cc3)c2)cc2c(c1C)C(=O)C(C1CCCC1)C2` (centres undefined), the activity in assay [1] is -4.94%; in assay [3], -40.4%; in assay [4], -6.25%. Further, the activity change, negative = inhibition in assay [2] was -6.27%.
In the same order, the values of `O=C(c1ccc(Cl)cc1)N1CCN(c2ccnc3cc(Cl)ccc23)CC1` are -6.44%, -41.3%, -10.9% and -4.09%.
The like results for `Fc1ccc2[nH]ccc2c1-c1nc(N2CCOCC2)c2sc(CN3CCN(CC4CC4)CC3)cc2n1` were, in that order, -1.17%, -62.5%, -22.1% and 0%.
In the case of `O=S1(=O)CCN(Cc2cc(NCC3CCOCC3)c3[nH]c(-c4ccccc4)cc3c2)CC1`, the activity in assay [1] is -4.1%; in assay [3], -6.86%; in assay [4], -4.93%. The activity change, negative = inhibition in assay [2] is -1.81%.
Consider `C=C1[C@H]2CC[C@H](C(=O)O)[C@@]23CC[C@H](C3)C1(C)C`, for which the outcome in assay [5], in assay [6] and in assay [7] was “inactive” in each case.
In the case of `COC1CCN(C(=O)c2cc(Cc3n[nH]c(=O)c4ccccc34)ccc2F)CC1`, in assay [8], the outcome is “inactive”.
Still for that read-out and setting: to `Cc1cnc(-c2ccccc2C(C)C)nc1NCc1ccc(-n2ccnn2)cc1` belongs “inactive”; to `CO[C@H]1C[C@@H]2CC[C@@H](C)[C@@](O)(O2)C(=O)C(=O)N2CCCC[C@H]2C(=O)O[C@H]([C@@H](C)C[C@@H]2CC[C@@H](O)[C@H](OC)C2)CC(=O)[C@H](C)/C=C(\C)[C@@H](O)[C@@H](OC)C(=O)[C@H](C)C[C@H](C)/C=C/C=C/C=C/1C`, “inactive”.
In the case of `O=C(NCC1(c2nc(-c3ccccc3)cs2)CCOCC1)c1cccc(-c2noc(C(F)(F)F)n2)c1`, the outcome in assay [8] is “inactive”.
In the case of `Fc1ccc(N2CCCCC2)c(NC(=S)c2ccncc2)c1`, the activity in assay [1] is -6%; in assay [3], -9.58%; in assay [4], -11.8%. Besides, in assay [2], the activity change, negative = inhibition turned out to be 2.26%.
